# Test results: PubChem BioAssay (EPA / NIEHS)
# Activity calls are given as the source filed them. How the source made its calls: active means hit-call score of the fitted dose curve at least 0.9, where 1 is the maximum; inactive means score below 0.9.
# Read-out: ABC Transporter (ABCC3), ABCC3 (gene 8714)
# Test: LTEA_HepaRG_ABCC3: Life Technologies and Expression Analysis (LTEA) Assay for ABC Transporter (ABCC3) using HepaRG (AID 2283462)
# Conditions: mRNA level, 48 h; actives raise or lower the signal
# Description: LTEA_HepaRG is a cell based, multiplexed-readout assay that uses HepaRG, a human liver cell line, with measurements taken at 48 hours after chemical dosing on a 96-well plate.LTEA_HepaRG_ABCC3 is one of 102 assay component(s) measured in the LTEA HepaRG cell culture assay. It is a marker of NR mediated transport.Data from the assay component LTEA_HepaRG_ABCC3 was analyzed into 1 endpoint. This assay endpoint, LTEA_HepaRG_ABCC3, was analyzed with bidirectional fitting relative to DMSO as the negative control and baseline of activity. Using a type of inducible reporter, measures of mRNA induction for gain or loss-of-signal activity can be used to understand regulation of transcription factor activity. To generalize the intended target to other relatable targets, this assay endpoint is annotated to the transporter intended target family, where the subfamily is ABC transporter.
# A total of 1060 chemcials from the ToxCast library were tested in eight-point concentration-response experiments. Cell culture and cytotoxicity assays were conducted at Thermo Fisher Scientific's Custom Services facility (Madison, WI). A single lot of human HepaRG cells (Thermo Fisher Scientific, Frederick, MD) was used for the cell culture experiments. 96-well format collagen type I coated plates of human HepaRG cells were prepared using established methods. Briefly, cryopreserved HepaRG cells were thawed, plated at a density of approximately 100,000 cells/well in HepaRG Thaw, Plate, and General Purpose media (HPRG770, Thermo Fisher Scientific), and incubated for 48 hours. 0.5% DMSO was selected as vehicle control to balance the requisite need of DMSO in HepaRG cultures to maintain differentiation (for example, baseline metabolism, proportions of hepatocytes vs. cholangiocytes), while enabling further hepatic receptor pathway activation (for example, PXR and CAR) in response to chemical exposure. 48 hours after plating, the culture medium was replaced with HepaRG Serum-Free Incudtion Media. Cells were exposed to each test chemical in duplicate and maintained in CO2 incubators for another 48 hours. Chemical plates were thawed to room temperature and 200x concentrations of treatment groups were prepared. 8-point conentration-reponse curves were made with the highest exposure at 100 uM, followed by half-log dilutions, all in 0.5% DMSO. Each test plate contained variouse controls, induction positive controls (1mM phenobarbital), cytotoxicity positive controls ([…] aflatoxin B1), vehicle controls (0.5% DMSO), and total lysis controls (0.5% DMSO). Cell morphology images were taken using an Essen IncuCyte FLR automated microscope, with six 96-well plates imaged in about 24 minutes. Images were captured and exported and JPEG files. Spent culture media was transfered to black-well plates for the LDH assay, and remaining media was sorted at -80 C for later use. Cells were treated with RLT buffer and frozen until shipped for gene expression analysis. Total RNA was isolated from the cell suspension in 75 uL of Buffer RLT (Qiagen, Germantown, MD 20874) by Quintiles/Expression Analysis (Durham, NC) using a custom isolation procedure. Total RNA from each plate well was transferred to a preamplification plate. Fluidigm's 96.96 Dynamic ArrayTM (Fluidigm, Amsterdam, the Netherlands) technology was used for gene expression analyses by quantitative reverse transcription polymerase chain reaction (qRT-PCR, performed by Quintiles/Expression Analysis, Durham, NC)89. Standard TaqManTM Assays (Applied Biosystems/ThermoFisher Scientific, Foster City, CA) were used to assess the expression of 93 genes selected based on their selectivity and sensitivity to important hepatic receptors known to be modulated by environmental chemicals; importance in human hepatocyte functionality; and hepatotoxicity. […]
SMILES,outcome,AC50
O=[N+]([O-])/N=C1\NCCN1Cc1ccc(Cl)nc1,inactive,
CC(C)N(C(=O)COc1nnc(C(F)(F)F)s1)c1ccc(F)cc1,inactive,
CCN(CC)C(=O)SCc1ccc(Cl)cc1,inactive,
O=S1OCC2C(CO1)C1(Cl)C(Cl)=C(Cl)C2(Cl)C1(Cl)Cl (stereo not given),inactive,
O=[N+]([O-])c1c(Cl)c(Cl)c(Cl)c(Cl)c1Cl,inactive,
O=C(Nc1ccccc1)Nc1cnns1,,78.6 µM (active)
CC(C)(C)C(O)C(Oc1ccc(Cl)cc1)n1cncn1 (stereo not given),inactive,
COc1nn(CSP(=S)(OC)OC)c(=O)s1,inactive,
Oc1ccc(Cl)cc1Cc1ccccc1,inactive,
CN1CSC(=S)N(C)C1,inactive,
CC(C)(C)C(O)/C(=C\c1ccc(Cl)cc1Cl)n1cncn1 (stereo not given),inactive,
CCc1ccc(C(=O)NN(C(=O)c2cc(C)cc(C)c2)C(C)(C)C)cc1,inactive,
ClC1C(Cl)C(Cl)C(Cl)C(Cl)C1Cl (stereo not given),inactive,
O=C(O)C(F)(F)C(F)(F)C(F)(F)C(F)(F)C(F)(F)C(F)(F)C(F)(F)F,inactive,
COP(=S)(OC)Oc1ccc([N+](=O)[O-])cc1,inactive,
CNC(=O)/C=C(\C)OP(=O)(OC)OC,inactive,
CCOC1Oc2ccc(OS(C)(=O)=O)cc2C1(C)C (stereo not given),,66.7 µM (active)
O=S(=O)(O)C(F)(F)C(F)(F)C(F)(F)C(F)(F)C(F)(F)C(F)(F)C(F)(F)C(F)(F)F,inactive,
CNC(=O)Oc1ccccc1OC(C)C,inactive,
O=C(NC(=O)c1c(F)cccc1F)Nc1ccc(OC(F)(F)C(F)OC(F)(F)F)c(Cl)c1 (stereo not given),inactive,

SMILES,outcome,AC50
C#CCN1C(=O)COc2cc(F)c(N3C(=O)C4=C(CCCC4)C3=O)cc21,inactive,
OCCOc1ccccc1,inactive,
CC[C@H](C)[C@H]1O[C@]2(C=C[C@@H]1C)C[C@@H]1C[C@@H](C/C=C(\C)[C@@H](O[C@H]3C[C@H](OC)[C@@H](O[C@H]4C[C@H](OC)[C@@H](O)[C@H](C)O4)[C@H](C)O3)[C@@H](C)/C=C/C=C3\CO[C@@H]4[C@H](O)C(C)=C[C@@H](C(=O)O1)[C@]34O)O2 (tested in a mixture with another compound),,46.5 µM (active)
O=C(O)CCCOc1ccc(Cl)cc1Cl,inactive,
CNC(=O)Oc1cccc(N=CN(C)C)c1,inactive,
CCCN(CCC)c1c([N+](=O)[O-])cc(C(F)(F)F)cc1[N+](=O)[O-],inactive,
COP(=S)(OC)Oc1ccc(SC)c(C)c1,inactive,
O=C(O)COc1ccc(Cl)cc1Cl,inactive,
Oc1cc(Cl)ccc1Oc1ccc(Cl)cc1Cl,inactive,
C[C@H]1[C@H](c2ccc(Cl)cc2)SC(=O)N1C(=O)NC1CCCCC1,inactive,
Cc1[nH]c(=O)n(C(C)(C)C)c(=O)c1Cl,inactive,
CCC(C)(C)C(=O)OC1=C(c2ccc(Cl)cc2Cl)C(=O)OC12CCCCC2,inactive,
O=C1c2ccccc2C(=O)N1SC(Cl)(Cl)Cl,inactive,
CNC(=O)CSP(=S)(OC)OC,inactive,
CCC(C)Nc1c([N+](=O)[O-])cc(C(C)(C)C)cc1[N+](=O)[O-] (stereo not given),inactive,
CC1(c2ccc(Oc3ccccc3)cc2)OC(=O)N(Nc2ccccc2)C1=O (stereo not given),inactive,
CC(C)OC(=O)Nc1cccc(Cl)c1,inactive,
CCOCN(C(=O)CCl)c1c(C)cccc1CC,inactive,
CCCN(CCOc1c(Cl)cc(Cl)cc1Cl)C(=O)n1ccnc1,inactive,
COP(=O)(OC)OC=C(Cl)Cl,inactive,
